The results in this text go back to PubChem BioAssay (NCATS).

Records with an inconclusive call do not appear. The source made the active and inactive calls. Unless noted, calls come from the whole dose curve.

For test [1], the target named is Estrogen receptor (Homo sapiens) (UniProt P03372). In words: qHTS assay for small molecule antagonists of estrogen receptor alpha signaling (AID 588513; active = well fitted curve in the direction sought with a large enough effect in the signal ratio, with a control signal flat, not every such curve was filed as active; the % refers to the signal ratio; note: potency is the fitted concentration of half-maximal effect). The procedure, abridged:
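Fluorescence from CCF4 substrate after 2 h at room temperature gave reporter activity; cells had been exposed to compound and 0.5nM 17-beta-estradiol for 18 h at 37 C. Hill-equation fitting yielded IC50 and maximal response.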
(Quantitative high-throughput screening tests each substance at several concentrations.)

The target is the same in test [2]. In words: qHTS assay for small molecule agonists of estrogen receptor alpha signaling (AID 588514).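 Note: 0% = vehicle only and 100% = reference agonist; nearly all actives have a fitted effect of over 70% in size.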 In short, it runs like this: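 ER-alpha-UAS-bla GripTite HEK 293 cells in medium with 2% charcoal/dextran-treated FBS were treated with compound titrations at 37 C for 18 hrs; beta-lactamase reporter read by CCF4 fluorescence after 2 hrs at RT.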
The target in test [3] is Peroxisome proliferator-activated receptor delta (Homo sapiens) (UniProt Q03181). In words: qHTS assay for small molecule agonists of peroxisome proliferator-activated receptor delta signaling (AID 588534).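 Note: 0% = DMSO basal wells and 100% = positive control agonist at 10 µM.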 In short, it runs like this:
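Cell-based beta-lactamase reporter assay run in agonist mode: cells seeded and incubated 5 hrs at 37 C, compounds added and incubated 18 hrs at 37 C. CCF4 dye fluorescence read after 2 hrs at RT; EC50 and efficacy from Hill fits.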

Test [4] has as its target Peroxisome proliferator-activated receptor gamma (Homo sapiens) (UniProt P37231). In words: qHTS assay for small molecule agonists of peroxisome proliferator-activated receptor gamma signaling (AID 588536; active = well fitted curve in the direction sought with a large enough effect in the signal ratio, with a control signal flat, not every such curve was filed as active; the % refers to the signal ratio; note: potency is the fitted concentration of half-maximal effect;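 for activation: 0% = DMSO basal wells and 100% = rosiglitazone at 2 µM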). The procedure, abridged: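 Ratiometric blue/green fluorescence (405 nm excitation; 460 and 530 nm emission) from CCF4-loaded HEK293 reporter cells serves as signal. Exposure to test compounds lasts 16 h at 37 C in medium containing 1% charcoal/dextran-treated serum.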

The target is the same in test [5]. In words: qHTS assay for small molecule antagonists of peroxisome proliferator-activated receptor gamma signaling (AID 588537; active = well fitted inhibition curve with a large enough effect in the signal ratio, with a control signal flat, not every such curve was filed as active; the % refers to the signal ratio;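 note: reporter cells co-stimulated with 50 nM rosiglitazone agonist during compound treatment; % of control where 0% means no effect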). In short, it runs like this: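 Step one: plate 3000 HEK293 UAS-bla cells per well in medium with 1% stripped serum and hold 6-6.5 h at 37 C. Step two: add compound and 50 nM agonist for 16 h. Step three: CCF4 loading, fluorescence read.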

Test [6] addresses Vitamin D3 receptor (Homo sapiens) (UniProt P11473). In words: qHTS assay for small molecule antagonists of vitamin D receptor signaling (AID 588541).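 Note: receptor activated by calcitriol during compound treatment; series mostly up to about 77 µM; % is set by controls: 0 for no effect and ±100 for the full control effect.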 In short, it runs like this:
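VDR-UAS-bla HEK293T cells in 2% charcoal-stripped FBS were stimulated with 1-alpha,25-dihydroxyvitamin D3 (3 nM final) plus compound for 16 h at 37 C. The beta-lactamase CCF4 readout was normalized to 50 nM agonist and DMSO, and Hill fits gave IC50.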

For test [7] the target is unchanged. In words: qHTS assay for small molecule agonists of vitamin D receptor signaling (AID 588543).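 Note: 0% = DMSO basal and 100% = reference agonist control.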 The procedure, abridged:
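Reporter cells (HEK293T, VDR-UAS-bla) were seeded in medium with 2% charcoal-stripped serum and incubated 5 h, then compounds in concentration series were added for 16 h at 37 °C. Stimulation was scaled between DMSO basal and 50 nM 1α,25-dihydroxyvitamin D3.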

In test [8] the target is Retinoic acid receptor RXR-alpha (Homo sapiens) (UniProt P19793). In words: qHTS assay for small molecule agonists of retinoid X receptor alpha signaling (AID 588544).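 Note: 0% = DMSO basal wells and 100% = reference agonist.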
Sequence of Retinoic acid receptor RXR-alpha (Homo sapiens) (P19793 whole entry, looked up): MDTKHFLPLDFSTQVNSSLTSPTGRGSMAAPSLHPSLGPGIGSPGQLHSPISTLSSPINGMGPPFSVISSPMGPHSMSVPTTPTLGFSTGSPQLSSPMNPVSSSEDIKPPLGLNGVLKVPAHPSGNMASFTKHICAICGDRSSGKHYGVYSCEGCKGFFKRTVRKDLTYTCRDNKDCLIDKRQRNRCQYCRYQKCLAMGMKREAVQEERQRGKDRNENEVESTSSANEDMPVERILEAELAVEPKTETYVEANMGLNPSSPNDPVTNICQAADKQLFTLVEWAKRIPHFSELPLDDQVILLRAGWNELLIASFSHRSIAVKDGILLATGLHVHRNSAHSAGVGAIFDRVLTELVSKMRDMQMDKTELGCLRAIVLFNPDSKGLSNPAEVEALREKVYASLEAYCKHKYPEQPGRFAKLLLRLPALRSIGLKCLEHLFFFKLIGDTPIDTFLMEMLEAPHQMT
In test [9] the target is Thyroid hormone receptor beta (Homo sapiens) (UniProt P10828). In words: qHTS assay for small molecule agonists of thyroid hormone receptor beta signaling (AID 588545).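 Note: 0% = DMSO only and 100% = 10 nM T3.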 The procedure, abridged:
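Stimulation of a TR-driven beta-lactamase reporter was quantified in GripTite HEK 293 cells. Compound series ran for 18 hrs; curves were normalized to T3 and DMSO controls and fitted to yield EC50.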

A short description of test [10]: qHTS assay for small molecule antagonists of retinoid X receptor alpha signaling (AID 588546; active = well fitted inhibition curve with a large enough effect in the signal ratio, with a control signal flat, not every such curve was filed as active; the % refers to the signal ratio;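 note: cells stimulated with 9-cis-retinoic acid as agonist; % is set by controls: 0 for no effect and ±100 for the full control effect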). To be noted: HEK293T RXRa-UAS-bla, beta-lactamase ratio, antagonist mode; measured here: W530 green channel, cytotoxicity proxy. The procedure, abridged: (§1)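 Beta-lactamase reporter inhibition, read as CCF4 fluorescence ratio (ex 405, em 460/530 nm) after 2 h at RT. HEK293T UAS-bla cells, 2500/well, were stimulated with 9-cis-RA at 500 or 100 nM final alongside test compound for 18 h at 37 C.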

Test [11] deals with Retinoic acid receptor RXR-alpha (Homo sapiens) (UniProt P19793). The description is as above. To be noted: HEK293T RXRa-UAS-bla, beta-lactamase ratio, antagonist mode. In short, it runs like this: as §1
Test [12] concerns the target Thyroid hormone receptor beta (Homo sapiens) (UniProt P10828). In words: qHTS assay for small molecule antagonists of thyroid hormone receptor beta signaling (AID 588547; active = well fitted inhibition curve with a large enough effect in the signal ratio, with a control signal flat, not every such curve was filed as active; the % refers to the signal ratio;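 note: cells stimulated with 0.4 nM T3 agonist during compound exposure; series mostly up to about 77 µM; % is set by controls: 0 for no effect and ±100 for the full control effect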). The settings on record: TR-UAS-bla HEK293, beta-lactamase ratio, antagonist mode, 18 h. In short, it runs like this:
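TR-UAS-bla GripTite HEK293 cells in 2% charcoal/dextran FBS medium; compounds 0.59 nM to 92 uM with T3 at 0.4nM final, 18 h at 37 C. Beta-lactamase read by CCF4 fluorescence (460/530 nm); Hill fits gave IC50 and efficacy.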

The nature of test [13]: qHTS assay for small molecule activators of the p53 signaling pathway (AID 651743; active = well fitted activation curve with a large enough effect in the signal ratio, not every such curve was filed as active; the % refers to the signal ratio; note: series mostly up to about 92 µM; % of control where 0% means no effect). To be noted: HCT-116 p53RE-bla, beta-lactamase FRET ratio, 16 h; activation: stronger effect = higher value. The procedure, abridged:
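HCT-116 p53RE-bla, 4,000 cells/well; 5 h settle; cpd/DMSO 16 h, 37 C; LiveBLAzer B/G 2 h RT; fluorescence intensity.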

Test [14] concerns the target Peroxisome proliferator-activated receptor alpha (Homo sapiens) (UniProt Q07869). In words: qHTS assay for small molecule agonists of the peroxisome proliferator-activated receptor alpha (PPARalpha) signaling pathway (AID 651778; active = well fitted curve in the direction sought with a large enough effect; an effect the other way counts as inactive or inconclusive; note: % of control where 0% means no effect). To be noted: PathHunter PPARalpha complementation, chemiluminescence, 6 h; max response: stronger effect = higher value. In short, it runs like this: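 Enzyme-fragment complementation assay in which ligand-bound PPARalpha translocates and forms an active enzyme that generates chemiluminescence. Cells were plated overnight, exposed to compound for 6 hr at 37 C, and then given detection reagent for 60 min at room temperature.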

Test [15] is described as follows: qHTS assay for small molecule agonists of the antioxidant response element (ARE) signaling pathway measured by Nrf2-dependant transcriptional activity (AID 720636; active = well fitted curve in the direction sought with a large enough effect in the repeat runs; an effect the other way counts as inactive or inconclusive; note: % of control where 0% means no effect). The procedure, abridged:
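Nrf2-dependent transcription read as ONE-Glo luciferase signal from ARE-luc HepG2 reporter cells after 16 hr compound treatment at 37 C, 5% CO2, in assay medium with 1% dialyzed FBS.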

A short description of test [16]: qHTS assay for small molecule agonists of the antioxidant response element (ARE) signaling pathway measured by Nrf2-dependant transcriptional activity - cell viability counter screen (AID 720653; active = well fitted curve in the direction sought with a large enough effect in the repeat runs; an effect the other way counts as inactive or inconclusive; note: potency is the fitted concentration of half-maximal effect; for max response: % is set by controls: 0 for no effect and ±100 for the full control effect). The settings on record: ARE-bla HepG2 viability, CellTiter-Glo ATP luminescence, 16 h; max response: stronger effect = lower value. The procedure, abridged: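 ARE-bla HepG2 cells treated with compounds for 16 h at 37C; this counter screen measures viability as intracellular ATP by CellTiter-Glo luminescence after 30 min at room temperature.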

Test [17] can be described thus: qHTS assay for cell viability of the p53RE-bla HCT-116 cell line (AID 743292; active = well fitted curve in the direction sought with a large enough effect; an effect the other way counts as inactive or inconclusive; note: nearly all actives have a fitted effect of over 55% in size; note: potency is the fitted concentration of half-maximal effect). The procedure, abridged: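 ATP-based luminescent viability (CellTiter-Glo, 30 min RT) after 16 h compound treatment at 37 C of p53RE-bla HCT-116 cells, seeded at 4,000 cells/well and rested 5 h before dosing.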
Test [18] concerns the target Nuclear receptor subfamily 1 group I member 2 (Rattus norvegicus) (UniProt Q9R1A7). In words: qHTS assay for small molecule activators of the rat pregnane X receptor (rPXR) signaling pathway (AID 651751; call rule not given here; note: 0% is about no effect). To be noted: rPXR reporter cells, luciferase (One-Glo), 24 h.
The nature of test [19]: qHTS assay for environmental chemicals that activate the Aryl hydrocarbon Receptor (AhR) signaling pathway (AID 651777; active = well fitted curve in the direction sought with a large enough effect; an effect the other way counts as inactive or inconclusive; note: % of control where 0% means no effect; nearly all actives have a fitted effect of over 15% in size). The settings on record: 1A2-DRE human hepatoma cells, luciferase, 24 h; activation: stronger effect = higher value. In short, it runs like this: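 Luminescence (One-Glo, 30 min, room temperature) reports AhR-driven luciferase in stably transfected human hepatoma cells bearing DRE and CYP1A2 promoter. Cells (1,200/well) were treated with compound for 24 hr at 37 C in qHTS format.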

Test [20] in a line: qHTS assay for cell viability of HEK293 cells (AID 743288; active = well fitted curve in the direction sought with a large enough effect; an effect the other way counts as inactive or inconclusive; note: nearly all actives have a fitted effect of over 50% in size; note: potency is the fitted concentration of half-maximal effect). The settings on record: ATP luminescence (CellTiter-Glo), 18 h; max response: stronger effect = lower value. In short, it runs like this: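 HEK293 parental, 2,000 cells/well; ≥5 h pre-incubation 37 C; pintool compound addition; 18 h, 37 C; CellTiter-Glo 30 min RT; luminescence read.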

Sequence of Peroxisome proliferator-activated receptor delta (Homo sapiens) (Q03181 whole entry, looked up): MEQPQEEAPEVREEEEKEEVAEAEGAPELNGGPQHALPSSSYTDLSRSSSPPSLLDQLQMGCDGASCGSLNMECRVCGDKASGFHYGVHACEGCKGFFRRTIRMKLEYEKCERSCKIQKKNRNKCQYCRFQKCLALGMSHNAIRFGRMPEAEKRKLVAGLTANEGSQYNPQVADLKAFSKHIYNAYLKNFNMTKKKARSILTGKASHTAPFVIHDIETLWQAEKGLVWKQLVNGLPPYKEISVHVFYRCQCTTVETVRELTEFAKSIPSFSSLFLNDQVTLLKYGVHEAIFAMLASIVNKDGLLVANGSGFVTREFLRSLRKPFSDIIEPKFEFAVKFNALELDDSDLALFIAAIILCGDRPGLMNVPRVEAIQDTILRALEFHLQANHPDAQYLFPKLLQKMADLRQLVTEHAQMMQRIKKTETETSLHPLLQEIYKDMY
Sequence of Thyroid hormone receptor beta (Homo sapiens) (P10828 whole entry, looked up): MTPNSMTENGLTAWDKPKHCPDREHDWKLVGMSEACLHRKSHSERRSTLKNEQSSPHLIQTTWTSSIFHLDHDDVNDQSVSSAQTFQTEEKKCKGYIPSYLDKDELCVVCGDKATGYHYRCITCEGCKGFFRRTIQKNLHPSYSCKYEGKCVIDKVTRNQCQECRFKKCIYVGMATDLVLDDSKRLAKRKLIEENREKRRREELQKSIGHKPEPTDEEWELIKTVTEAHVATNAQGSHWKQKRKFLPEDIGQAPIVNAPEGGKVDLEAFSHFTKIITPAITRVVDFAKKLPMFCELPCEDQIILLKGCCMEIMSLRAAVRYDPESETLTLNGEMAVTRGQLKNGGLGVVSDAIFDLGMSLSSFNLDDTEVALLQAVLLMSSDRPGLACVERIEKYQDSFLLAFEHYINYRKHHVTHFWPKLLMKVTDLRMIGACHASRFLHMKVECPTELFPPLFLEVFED
Sequence of Peroxisome proliferator-activated receptor alpha (Homo sapiens) (Q07869 whole entry, looked up, the tested form may be a part): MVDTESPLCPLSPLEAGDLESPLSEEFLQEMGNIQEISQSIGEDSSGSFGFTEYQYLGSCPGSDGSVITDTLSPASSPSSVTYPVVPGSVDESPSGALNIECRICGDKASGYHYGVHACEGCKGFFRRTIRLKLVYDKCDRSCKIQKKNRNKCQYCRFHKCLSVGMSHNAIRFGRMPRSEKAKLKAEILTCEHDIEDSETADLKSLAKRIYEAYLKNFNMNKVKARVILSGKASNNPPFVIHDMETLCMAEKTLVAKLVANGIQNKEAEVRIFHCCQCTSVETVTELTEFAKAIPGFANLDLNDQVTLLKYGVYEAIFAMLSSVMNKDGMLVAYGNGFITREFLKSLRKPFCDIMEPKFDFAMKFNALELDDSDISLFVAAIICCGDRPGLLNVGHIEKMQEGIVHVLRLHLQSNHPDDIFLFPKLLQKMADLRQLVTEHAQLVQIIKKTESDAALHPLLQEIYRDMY
Sequence of Nuclear receptor subfamily 1 group I member 2 (Rattus norvegicus) (Q9R1A7 whole entry, looked up): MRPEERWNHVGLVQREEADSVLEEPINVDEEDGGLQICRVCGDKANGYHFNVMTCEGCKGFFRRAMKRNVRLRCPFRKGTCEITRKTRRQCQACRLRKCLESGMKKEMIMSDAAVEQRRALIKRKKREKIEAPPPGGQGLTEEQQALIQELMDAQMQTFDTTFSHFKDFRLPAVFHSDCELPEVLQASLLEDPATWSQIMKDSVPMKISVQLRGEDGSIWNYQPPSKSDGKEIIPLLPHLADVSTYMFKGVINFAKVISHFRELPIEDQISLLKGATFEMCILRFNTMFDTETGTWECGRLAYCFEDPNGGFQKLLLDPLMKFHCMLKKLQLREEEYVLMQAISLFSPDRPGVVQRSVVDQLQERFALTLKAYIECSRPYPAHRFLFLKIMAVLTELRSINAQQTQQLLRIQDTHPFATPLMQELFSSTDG
Sequence of Vitamin D3 receptor (Homo sapiens) (P11473 whole entry, looked up): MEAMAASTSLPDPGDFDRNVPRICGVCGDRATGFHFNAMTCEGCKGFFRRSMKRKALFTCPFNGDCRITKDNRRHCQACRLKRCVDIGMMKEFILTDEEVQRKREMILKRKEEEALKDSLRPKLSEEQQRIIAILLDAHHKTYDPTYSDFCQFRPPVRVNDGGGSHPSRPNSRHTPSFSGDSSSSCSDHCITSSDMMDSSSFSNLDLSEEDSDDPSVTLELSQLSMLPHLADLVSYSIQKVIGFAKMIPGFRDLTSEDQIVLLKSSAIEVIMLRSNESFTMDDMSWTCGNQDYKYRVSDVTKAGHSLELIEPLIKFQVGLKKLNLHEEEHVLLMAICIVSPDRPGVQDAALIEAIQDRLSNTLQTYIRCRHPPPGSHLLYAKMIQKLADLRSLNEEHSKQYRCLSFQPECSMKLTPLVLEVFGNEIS
Sequence of Peroxisome proliferator-activated receptor gamma (Homo sapiens) (P37231 whole entry, looked up): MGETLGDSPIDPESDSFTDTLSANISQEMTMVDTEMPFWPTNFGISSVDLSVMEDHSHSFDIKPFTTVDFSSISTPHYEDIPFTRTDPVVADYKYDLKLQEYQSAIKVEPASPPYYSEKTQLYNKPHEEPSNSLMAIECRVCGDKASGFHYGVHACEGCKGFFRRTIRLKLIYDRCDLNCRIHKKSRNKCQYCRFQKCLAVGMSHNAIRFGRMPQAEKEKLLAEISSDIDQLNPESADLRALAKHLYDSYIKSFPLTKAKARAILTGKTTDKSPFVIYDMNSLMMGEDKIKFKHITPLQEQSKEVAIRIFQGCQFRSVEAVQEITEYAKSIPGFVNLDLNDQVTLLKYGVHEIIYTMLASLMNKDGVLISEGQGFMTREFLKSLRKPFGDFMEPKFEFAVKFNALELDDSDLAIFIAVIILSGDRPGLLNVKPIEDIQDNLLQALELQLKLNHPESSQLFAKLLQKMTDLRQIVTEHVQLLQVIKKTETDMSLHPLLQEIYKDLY
Sequence of Estrogen receptor (Homo sapiens) (P03372 whole entry, looked up): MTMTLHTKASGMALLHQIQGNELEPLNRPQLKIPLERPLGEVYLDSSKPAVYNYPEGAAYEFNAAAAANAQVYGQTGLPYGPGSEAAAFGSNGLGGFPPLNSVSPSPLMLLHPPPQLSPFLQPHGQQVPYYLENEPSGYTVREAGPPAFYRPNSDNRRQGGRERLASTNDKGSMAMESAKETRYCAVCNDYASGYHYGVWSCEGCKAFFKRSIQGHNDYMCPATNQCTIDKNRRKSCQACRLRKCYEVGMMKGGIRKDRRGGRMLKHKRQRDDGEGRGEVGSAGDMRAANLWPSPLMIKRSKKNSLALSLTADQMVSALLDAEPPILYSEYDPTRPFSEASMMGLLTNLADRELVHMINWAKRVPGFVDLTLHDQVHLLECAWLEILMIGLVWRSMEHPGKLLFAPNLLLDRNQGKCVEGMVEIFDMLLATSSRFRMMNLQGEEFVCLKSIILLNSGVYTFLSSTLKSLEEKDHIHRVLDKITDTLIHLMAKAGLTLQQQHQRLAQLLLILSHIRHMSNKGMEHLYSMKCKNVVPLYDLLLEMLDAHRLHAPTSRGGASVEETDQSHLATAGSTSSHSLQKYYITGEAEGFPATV

With `CCOP(=O)(SC(C)CC)SC(C)CC` (stereo unspecified), the Potency entry in test [1], in test [2], in test [4], in test [5], in test [6] and in [8] was “inactive” throughout. Further, the Potency entry in test [9], in test [15] and in test [17] was “inactive” throughout. The molecule was classed as inactive in test [3] and in [7]. The max response in test [10] was -3.17%; in [11], -13.8% (inactive); in test [14], -1.1% (inactive); in [16] it was -6.4% (inactive); in test [18] it was 4.1% (inactive). Besides, the activity change % (negative = inhibition) in test [12] was -3.53% (inactive). The activation in test [13] is -0.0138% (inactive).
On to `CCNC(=O)NC(=O)/C(C#N)=N/OC`, for which the Potency entry in test [1], in test [2], in [4], in test [5], in [6] and in test [8] was “inactive” throughout. Further, the Potency result in test [9], in [15] and in test [17] was “inactive” in each case. Further, the molecule was called inactive in test [3] and in test [7]. Also, the max response in [10] was -2.66%; in test [11], 12.8% (inactive); in [14] it was 0.388% (inactive); in test [16] it was -0.764% (inactive); in test [20], -16.3% (inactive). The activity change % (negative = inhibition) in test [12] is 5.55% (inactive). In test [19], the activation is 0.625% (inactive).
Take `CCCCC(CC)COC(=O)Cl` (stereo unspecified): the Potency result in test [1], in test [2], in test [4], in test [5], in test [6] and in test [8] was “inactive” throughout. Also, the Potency entry in test [9], in test [15] and in test [17] was “inactive” throughout. Further, in test [7], the molecule was called inactive. Moreover, the max response in test [10] is -5.58%; in test [11], -2.38% (inactive); in test [14], -1.56% (inactive); in test [16] it was -0.503% (inactive); in [20], -1.32% (inactive); in [18] it was 4.58% (inactive). Besides, in [12], the activity change % (negative = inhibition) was -1.19% (inactive). Moreover, the activation in [19] is 2.75% (inactive).
In the case of `O=[N+]([O-])c1ccc(Oc2ccc(C(F)(F)F)cc2[N+](=O)[O-])cc1`, the Potency entry in test [1], in test [2] and in [17] was “inactive” throughout. Also, the result in test [3] and in test [7] was inactive. Besides, the Potency in test [4] was 3.55 µM (active). Besides, the max response in test [10] was -9.24%; in [11], 0.243% (inactive); in [14] it was -0.519% (inactive); in test [16] it was -18.9% (inactive); in [18], 11.4% (inactive). Moreover, the activity change % (negative = inhibition) in test [12] was 5.9% (inactive). Further, the results for the activation in test [13] and in test [19] were -0.528% (inactive) and 9.12% (inactive), respectively.
As to `C=CCC1=C(C)[C@@H](OC(=O)[C@@H]2[C@@H](C=C(C)C)C2(C)C)CC1=O`, the Potency entry in test [1], in test [2], in test [6], in test [8], in test [9] and in test [15] was “inactive” each time. Further, the Potency entry in test [17] is “inactive”. In addition, in test [7], the molecule was called inactive. Further, the max response in test [10] was -5.3%; in test [11], -11.9% (inactive); in [14], 2.33% (inactive); in [16] it was -11.6% (inactive); in [20], -2.02% (inactive). Moreover, the activation in [13] is 0.97% (inactive); in [19] it was 1.77% (inactive).
Regarding `CCC[CH2][Sn]([CH2]CCC)[CH2]CCC`, the Potency in test [1] is 15.8 µM [inhibitor] (active); in [16], 15.8 µM (active); in test [20], 28.2 µM (active); in test [17] it was 28.2 µM (active). For the same molecule, the Potency result in test [2] was “inactive”. Further, in [19], the activation is -0.508% (inactive). The max response in test [14] is 1.41% (inactive); in test [18], -14% (inactive).
